Source: PubChem (National Center for Advancing Translational Sciences (NCATS))
Shown are actives, neighbours in structure and some others; about 5.7% of the full set was active somewhere.
KB-3-1 tox – KB-3-1 parental cell cytotoxicity; KB-3-1 viability, CellTiter-Glo ATP luminescence, 72 h; 400,000 tested, 1.4% active; AID 1347075; Potency, µM (highest dose often 46.1 µM), most hits filed as cytotoxic; note: nearly all actives have a fitted effect of over 60% in size
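Luminescent ATP read-out (CellTiter-Glo) measures survival of drug-naive KB-3-1 cells after 72 h compound exposure at 37 °C. Titration series was screened from lowest to highest concentration, with DMSO vehicle plates as background controls.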
Giardia killer – Giardia lamblia killing. activity change, % at 7.66 µM, hits read low. 340,000 tested, 0.15% active. Giardia lamblia trophozoite viability; in the data active = activity change below about -80%; inconclusive = between about -30% and that limit;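 note: parasites exposed to compound for two days anaerobically before the ATP read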
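Luminescence from cellular ATP indicates surviving trophozoites (100 cells/well) following 48 hrs anaerobic compound treatment at 37 deg C; signal develops 15-30 min at room temperature.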
PI4K2A block – blocks human PI4K2A kinase activity; Q9BTU6; purified PI4K2A, ADP-Glo luminescence, 1 h; active compounds read low; 420,000 tested, 0.13% active; activity change, negative = inhibition, % at 76.9 µM; in the data active = activity change below about -50%; inconclusive = mostly about -30% to -49%
Target sequence (Q9BTU6 whole entry, looked up): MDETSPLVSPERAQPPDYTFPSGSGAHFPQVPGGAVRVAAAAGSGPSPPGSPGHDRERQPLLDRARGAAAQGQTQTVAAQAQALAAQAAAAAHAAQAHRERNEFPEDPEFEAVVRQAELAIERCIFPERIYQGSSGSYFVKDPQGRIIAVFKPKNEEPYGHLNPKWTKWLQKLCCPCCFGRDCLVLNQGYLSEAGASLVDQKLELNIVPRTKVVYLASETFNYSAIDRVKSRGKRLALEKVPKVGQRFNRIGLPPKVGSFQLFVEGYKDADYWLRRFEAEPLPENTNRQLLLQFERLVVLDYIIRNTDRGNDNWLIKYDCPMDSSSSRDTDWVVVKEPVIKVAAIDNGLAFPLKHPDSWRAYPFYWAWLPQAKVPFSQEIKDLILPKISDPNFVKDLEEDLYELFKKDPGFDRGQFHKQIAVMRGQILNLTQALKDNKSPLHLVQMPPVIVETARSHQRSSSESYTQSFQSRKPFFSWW
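PI4K2A activity was measured by ADP-Glo luminescence: enzyme (4 ug/mL stock) and phosphatidylinositol (1.2 mM stock) in Tris pH 7.5/MgCl2/EGTA/Triton X-100 buffer were reacted with ATP (300 microM stock) for one hour at ambient temperature.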
KB-V1 MDR tox – kills drug-selected multidrug resistant KB-V1 cells | KB-V1 MDR cells viability, CellTiter-Glo, 72 h | Potency, µM (titrated, usually from 46.1 µM), usual class: cytotoxic | 400,000 tested, 3.4% active; note: nearly all actives have a fitted effect of over 60% in size
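Cytotoxicity toward P-gp-expressing KB-V1 cells was determined as loss of CellTiter-Glo luminescence after 72 h at 37 degrees C. Compounds were tested in quantitative HTS format across a concentration range, with curves fitted to normalized data.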
A549 tox – A549 cytotoxicity, counter-screen for Nrf2 inhibitors | A549 ARE-Fluc cells, CellTiter-Fluor viability, 18-24 h | Potency, µM (top dose mostly 46 µM), actives largely listed as inhibitors | 390,000 tested, 0.16% active | AID 504648
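A549 ARE-Fluc cells in 5% FBS OPTI-MEM, 5000 cells/well, rested 2 h then exposed to compounds in concentration-response for 18-24 h at 37 °C. Viability by CellTiter-Fluor fluorescence (Ex 405/Em 525) after 30 min; luciferase luminescence (BugLite, 15 min, RT) read afterwards.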
Nrf2 inh – inhibitors of Nrf2 signaling | Potency, µM (highest dose often 46 µM), usual class: inhibitors | 360,000 tested, 2.1% active | A549 ARE-Fluc reporter, luciferase luminescence, 18-24 h; note: nearly all actives have a fitted effect of over 60% in size
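Two sequential reads on A549 ARE_Fluc cells exposed to compound for 18-24 h: a CellTiter-Fluor fluorescence read for viability, then a luciferase luminescence read for Nrf2/ARE activity.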
Hits are given with their value; - = inactive; ? = inconclusive; . = no result shown; ! = not active in a repeat. Unless noted, calls come from the whole dose curve; as a rule, active = well fitted curve in the direction sought with a large enough effect; inconclusive = small, poorly fitted or top-dose-only effect, or another doubt; inactive = no such curve, though single readings can be large; an effect the other way counts as inactive or inconclusive.

SMILES	KB-3-1 tox	Giardia killer	PI4K2A block	KB-V1 MDR tox	A549 tox	Nrf2 inh
CC(=O)N1CCN(Cc2nc3cc(NC(=O)COc4cccc(C)c4)ccc3n2C)CC1	-	-	-	-	-	23µM
COc1cc(N(C)C)c(OC)cc1/C=C1\C=Cc2ccccc21	-	.	.	-	.	.
O=C(c1cc(C2CC2)nn1-c1ccccc1)N1CCN(c2ncc(C(F)(F)F)cc2Cl)CC1	-	-	-	16µM	-	-
O=S(=O)(NCc1ccccc1)c1ccc(-c2cnc(C3CC3)o2)cc1	18.4µM!	-	-	14.6µM!	-	-
Cc1nc2ccc(NS(=O)(=O)c3cccc([N+](=O)[O-])c3)cc2s1	-	-	-	-	-	18µM
CCc1cccc(NC(=O)Cn2cc(C=O)c3ccccc32)c1	?	?	-	20.6µM	-	-
COCCNC(=O)c1cc(-c2ccc(-c3ccccc3)cc2)nc2ccccc12	21µM	-	-	-	-	?
O=C(COC(=O)c1cccc2c1C(=O)c1ccccc1C2=O)NC1CCCCC1	-	-	-	20.6µM	-	?
CCC(=O)/C=C1/Sc2ccc(OC)cc2N1CCO	-	-	-	-	-	-
O=C(c1cccc(F)c1)N1CCCC(c2nc(-c3cccs3)no2)C1 (centres undefined)	.	.	-	.	.	.
Cc1ccc(CNc2nc(N)c([N+](=O)[O-])c(NCc3ccccc3)n2)cc1	-	-	-	-	-	-
CO[C@@]1(NC(=O)CSC[C@@H](N)C(=O)O)C(=O)N2C(C(=O)O)=C(CSc3nnnn3C)CS[C@@H]21	.	.	-	.	.	.
CCOc1cc(CN2CCN(c3ccc(C(C)=O)cc3)CC2)ccc1OC	-	-	-	23.1µM	-	-
Cc1nc(C)c(CCNS(=O)(=O)c2ccc(C)c(C)c2)s1	?	.	-	21µM	-	.
O=C(CN1CCN(c2ccccc2)CC1)NC(=O)NCc1ccco1	-	-	-	?	-	-
Cc1ccc2[nH]c(=O)c(CN(Cc3nnnn3Cc3ccccc3)C3CCCC3)cc2c1	-	-	-	-	-	-
CCOc1ccc(C(=O)Nc2ccc(Cc3ccncc3)cc2)cc1Br	?	-	-	-	?	15µM
COc1ccc(C(=O)C[n+]2ccc3c(c2)nc(Cc2ccccc2)n3C)cc1	.	.	-	.	.	.
COc1ccc(-c2csc(NC(=O)C3CCCCN3S(=O)(=O)c3ccccc3)n2)cc1 (centres undefined)	?	-	-	-	-	23.1µM
CC(C)C[C@H](NC(=O)OC(C)(C)C)C(=O)N/N=C/C1=Cc2ccccc2OC1C (some centres undefined)	-	-	-	-	?	21µM
Cc1ccc(C(=O)NCCN(C)C)c(C)c1	-	-	-	-	-	-
Cc1ccc(C)c(OCCC(=O)Nc2cccc(S(=O)(=O)N3CCCCC3)c2)c1	-	-	-	15µM	?	?
COC(=O)c1ccccc1NC(=O)c1ccc(-c2nc(CSc3ccc(C)cc3)c(C)o2)cc1	-	.	-	-	-	?
CCC1CC=CC2C1C(=O)N(Cc1ccccc1)C2c1cc(C)ccc1F (centres undefined)	.	-	.	.	-	-
Cc1cc(N2CCOCC2)nc(NCc2ccccc2)n1	-	-	-	?	?	-
SMILES	KB-3-1 tox	Giardia killer	PI4K2A block	KB-V1 MDR tox	A549 tox	Nrf2 inh
Cc1ccc(SCCC(=O)Nc2ccccc2C(=O)N2CCOCC2)cc1	-	-	-	23.1µM	-	-
COc1cc(OC)cc(C(=O)NC(=S)Nc2ccc(NC(=O)c3ccco3)cc2)c1	-	-	-	-	-	-
CC(=O)Nc1ccc(Nc2nc(-c3sc(NC(C)=O)nc3C)cs2)cc1	?	-	-	-	-	-
CC(C)C[C@@H]1COc2cc(Br)ccc2S(=O)(=O)N1Cc1cn(Cc2ccc(Br)cc2)nn1	.	.	-	.	.	.
Cc1ccc(S(=O)(=O)N(C)c2ccc(C(=O)NCc3cccnc3)cc2)cc1	-	-	-	-	-	-
Cc1ccc(C)c(S(=O)(=O)N2CCCC2CNC(=O)c2ccc([N+](=O)[O-])cc2)c1 (centres undefined)	-	-	-	?	-	18µM
CCc1ccccc1NC(=O)N1CC(CC)Oc2ccc(Cl)cc21 (centres undefined)	.	.	-	.	-	?
Cc1nn(-c2ccccc2)c2sc(C(=O)NNC(=O)COc3cccc4ccccc34)cc12	?	-	-	18µM	?	?
COc1ccc(-n2ncc3c(=O)n(CC(=O)N4c5ccccc5CC4C)cnc32)cc1 (centres undefined)	-	-	-	-	?	8.2µM
Cc1ccc(C(=O)N(C)[C@H]2C[C@H]3c4[nH]c5c(-c6ccc7c(c6)OCO7)cccc5c4CCN3C[C@H]2[C@H](C)O)cc1	.	.	-	.	.	.
Cc1c(C#N)c(O)[nH]c(=O)c1N=Nc1ccc(Br)cc1C(=O)O	-	-	-	-	-	-
CCOC(=O)c1c2c(c(=S)n(-c3ccccc3)c1N)CCC2	-	-	-	20.6µM	-	?
C[C@H]1C2CC(OC(=O)Nc3ccccc3C(F)(F)F)C(C2)[C@H]2CCCCN21 (some centres undefined)	.	.	-	.	.	.
Cc1ccccc1Cn1c(CN2CCc3ccccc3C2)nc2c1c(=O)n(C)c(=O)n2C	-	-	-	23µM	-	-
CCCCCC[C@@H](CC)CN(C(=O)Oc1ccccc1)c1ccccc1	.	.	-	.	.	.
CCCC(c1c(C)n(C)n(-c2ccccc2)c1=O)c1c(C)n(C)n(-c2ccccc2)c1=O	21µM	-	-	?	-	-
COc1ccc(CNC(=O)c2c(O)c3cccc4c3n(c2=O)CCC4)cc1OC	-	-	-	-	-	?
Cc1ccc(C)c(S(=O)(=O)N2CCCCC2CCNC(=O)C(=O)NCc2ccco2)c1 (centres undefined)	?	-	-	9.2µM	-	?
COC(CNC(=O)[C@H](Cc1c[nH]c2ccccc12)NC1(C(=O)NC2CCCCC2)CCCCC1)OC	.	.	-	.	.	.
O=C(NCCCCCCNC(=O)OCc1ccccc1)OCc1ccccc1	-	-	-	-	-	-
CN(CC(=O)NCCN1CCN(Cc2ccccc2)CC1)S(=O)(=O)c1cccc2nsnc12	-	-	-	-	-	-
CCOC(=O)C1=CCN(S(=O)(=O)c2cccc(Cl)c2)C1c1ccccc1 (centres undefined)	-	.	-	18.4µM	.	.
Cc1cc(Cl)nc2nc(Cl)ccc12	-	.	.	-	.	.
COc1cc(NC(=O)c2ccco2)c(OC)cc1NC(=O)c1cc(OC)c(OC)c(OC)c1	?	-	-	?	-	-
Cc1ccc(-c2csc(NC(=O)C3CC(=O)N(c4ccc5c(c4)OCCO5)C3)n2)o1 (centres undefined)	?	-	.	-	-	?
COc1ccccc1NC(=O)COc1cccc(-n2cnnn2)c1	-	-	-	?	-	?
Cc1cc2nc(C)n(CCCNC(=O)Nc3cccc4ccccc34)c2cc1C	?	-	-	16µM	-	?
CC(C)CN(CC(C)C)C(=O)c1ccc2c(c1)NC(=O)C(C)(C)O2	.	.	-	.	.	.
CCCC[C@H]1C2CC(OC(=O)Nc3ccccc3C(F)(F)F)C(C2)[C@H]2CCCCN21 (some centres undefined)	.	.	-	.	.	.
